Test results from PubChem BioAssay AID1159580 (chemical genetic matrix, 2015).
In all, about 5,500 compounds went through this assay and about 2,000 (36%) were called active. Inconclusive results (about 18%) are left out. Rule as the data show it: active = normalized growth mostly below about 0.91 (no sharp cut-off); inconclusive = no clear call, values can overlap the other calls; inactive = mostly above about 0.92. The list shows a part of the results.

Test: chemical genetic growth profiling, strain panel (AID 1159580);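 also: tested at 20 µM; growth read once vehicle control cultures reached saturation at 30 °C; 1 = growth at the plate median or of vehicle wells; lower values mean less growth of the strain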
Conditions: S. cerevisiae deletion strains, growth OD

Measured: normalized growth

CNC(=O)Oc1ccccc1OC(C)C
inactive: locus YAL013W, strain DEP1, hits give low values 1.01 | locus YAL021C, strain ccr4, hits give low values 0.987 | locus YAL026C, strain drs2, hits give low values 0.99 | locus YAL030W, strain snc1, hits give low values 0.992 | locus YBL061C, strain skt5, hits give low values 0.987 | locus YBR009C, strain hhf1, hits give low values 0.99 | locus YBR021W, strain FUR4, hits give low values 1.02 | locus YBR023C, strain chs3, hits give low values 0.985 | locus YBR171W, strain sec66, hits give low values 0.97 | locus YBR229C, strain ROT2, hits give low values 1.02 | locus YBR231C, strain swc5, hits give low values 0.984 | locus YBR279W, strain paf1, hits give low values 0.989 | locus YCL011C, strain gbp2, hits give low values 0.994 | locus YCL016C, strain dcc1, hits give low values 0.99 | locus YCL029C, strain bik1, hits give low values 0.994 | locus YCL061C, strain MRC1, hits give low values 0.994 | locus YCL069W, strain vba3, hits give low values 0.989 | locus YCR088W, strain abp1, hits give low values 0.99 | locus YDL005C, strain med2, hits give low values 0.985 | locus YDL035C, strain GPR1, hits give low values 1.03 | locus YDL040C, strain nat1, hits give low values 0.979 | locus YDL074C, strain BRE1, hits give low values 1.08 | locus YDL101C, strain DUN1, hits give low values 1.02 | locus YDL134C, strain PPH21, hits give low values 1.02 | locus YDL185W, strain tfp1, hits give low values 0.979 | locus YDL192W, strain arf1, hits give low values 0.989 | locus YDR001C, strain nth1, hits give low values 0.993 | locus YDR069C, strain doa4, hits give low values 0.983 | locus YDR101C, strain arx1, hits give low values 0.983 | locus YDR137W, strain rgp1, hits give low values 1.05 | locus YDR150W, strain NUM1, hits give low values 1.02 | locus YDR159W, strain sac3, hits give low values 0.973 | locus YDR162C, strain NBP2, hits give low values 1.01 | locus YDR195W, strain ref2 0.915 | locus YDR297W, strain sur2, hits give low values 0.998 | locus YDR318W, strain mcm21, hits give low values 0.996 | locus YDR334W, strain swr1, hits give low values 0.982 | locus YDR335W, strain msn5, hits give low values 0.998 | locus YDR388W, hits give low values 0.986 | locus YDR392W, strain spt3, hits give low values 0.978 | locus YDR502C, strain sam2, hits give low values 1 | locus YEL003W, strain gim4, hits give low values 0.993 | locus YEL037C, strain rad23, hits give low values 0.989 | locus YEL061C, strain CIN8 (second series), hits give low values 0.983 | locus YEL061C, strain CIN8, hits give low values 1.01 | locus YER015W, strain faa2, hits give low values 0.991 | locus YER016W, strain bim1, hits give low values 0.991 | locus YER110C, hits give low values 0.994 | locus YER111C, strain swi4, hits give low values 0.984 | locus YER155C, strain BEM2 (second series), hits give low values 0.97 | locus YER155C, strain BEM2, hits give low values 1.02 | locus YER167W, strain BCK2, hits give low values 1 | locus YFR010W, strain ubp6, hits give low values 0.992 | locus YGL078C, strain dbp3, hits give low values 0.966 | locus YGL086W, strain mad1, hits give low values 0.994 | locus YGL167C, strain pmr1, hits give low values 0.987 | locus YGL173C, strain kem1, hits give low values 0.987 | locus YGL227W, strain vid30, hits give low values 0.982 | locus YGL240W, strain doc1, hits give low values 0.974 | locus YGL248W, strain PDE1, hits give low values 1.02 | locus YGL253W, strain hxk2, hits give low values 0.99 | locus YGR078C, strain PAC10, hits give low values 1.03 | locus YGR135W, strain pre9, hits give low values 0.993 | locus YGR229C, strain SMI1, hits give low values 1.03 | locus YGR252W, strain gcn5, hits give low values 0.991 | locus YHR013C, strain ard1, hits give low values 0.954 | locus YHR027C, strain rpn1, hits give low values 0.996 | locus YHR030C, strain SLT2, hits give low values 1.02 | locus YHR079C, strain IRE1 (second series), hits give low values 0.988 | locus YHR094C, strain hxt1, hits give low values 0.992 | locus YHR129C, strain ARP1, hits give low values 1.03 | locus YHR142W, strain chs7, hits give low values 1 | locus YHR200W, strain rpn10, hits give low values 0.986 | locus YIL066C, strain RNR3, hits give low values 1.02 | locus YIL073C, strain SPO22, hits give low values 0.999 | locus YIL125W, strain kgd1, hits give low values 0.984 | locus YIR030C, strain dcg1, hits give low values 0.986 | locus YJL092W, strain hpr5, hits give low values 0.998 | locus YJL095W, strain BCK1 (second series), hits give low values 0.986 | locus YJL095W, strain BCK1, hits give low values 1.02 | locus YJL115W, strain asf1, hits give low values 0.972 | locus YJL129C, strain trk1, hits give low values 0.986 | locus YJL134W, strain LCB3, hits give low values 1.02 | locus YJL154C, strain vps35, hits give low values 0.993 | locus YJL164C, strain tpk1, hits give low values 0.996 | locus YJL166W, strain qcr8, hits give low values 0.994 | locus YJL168C, strain set2, hits give low values 0.989 | locus YJL187C, strain SWE1 (second series), hits give low values 1.02 | locus YJL187C, strain SWE1, hits give low values 0.995
